Assay results: PubChem BioAssay
Activity calls are given as the source filed them.

molecular target: Homeobox protein Hox-A13 (Mus musculus) (UniProt Q62424); test: disruptors of Hoxa13 oligonucleotide interaction – biochemical, fluorescence polarization, labeled oligonucleotide, primary screen (AID 1185); conditions: Hoxa13:DNA binding, 15 min, higher = more signal, called active from +8 up or from −8 down
Sequence (Q62424 whole entry, looked up): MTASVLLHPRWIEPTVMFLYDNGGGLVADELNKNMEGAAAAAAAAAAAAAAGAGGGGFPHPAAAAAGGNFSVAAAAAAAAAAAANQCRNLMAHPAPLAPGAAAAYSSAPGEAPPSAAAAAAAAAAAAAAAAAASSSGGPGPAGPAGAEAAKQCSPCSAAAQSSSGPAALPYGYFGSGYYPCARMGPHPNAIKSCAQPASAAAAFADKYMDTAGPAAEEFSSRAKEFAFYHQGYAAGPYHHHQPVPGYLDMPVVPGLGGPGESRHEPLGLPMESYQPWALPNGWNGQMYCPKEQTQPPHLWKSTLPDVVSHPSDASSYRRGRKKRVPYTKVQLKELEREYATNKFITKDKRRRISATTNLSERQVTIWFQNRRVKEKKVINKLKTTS

z-score, inactive:
COCCOC(=O)N1C(=O)[C@@]2(c3cc(C#CC4=CCCCC4)ccc31)[C@H](C(=O)NC[C@H](O)c1ccccc1)[C@H]1C(=O)O[C@H](c3ccccc3)[C@H](c3ccccc3)N1[C@@H]2c1ccc(OCCO)cc1 2.05, CCC#CCN(Cc1ccccc1Br)[C@H](/C=C/c1ccccc1)[C@@H](O)Cc1ccccc1 0.462, C=C(CCCC)/C(=C/C[C@@H](OC(=O)c1ccncc1)c1cccc(OCCO)c1)c1cc(C(=O)OC)ccc1OC -3.11, NC(=O)NCC#Cc1ccc2c(c1)[C@]1(C(=O)N2)[C@H](c2ccccc2OCCO)N2[C@H](c3ccccc3)[C@H](c3ccccc3)OC(=O)[C@H]2[C@@H]1C(=O)N1CCN(c2ncccn2)CC1 0.487, O=C1OCC=C[C@H]2OC34C=CCN(Cc5ccccc5)C(=O)[C@H]3N(CCO)C(=O)[C@@H]4[C@@H]12 (stereo not given in full) -4.18, Cc1ccc(S[C@]2(C(=O)NC(C)C)CC(=O)N(Cc3cc(C(F)(F)F)cc(C(F)(F)F)c3)[C@@H]2c2ccc(CO)cc2I)cc1 -2.81, COc1ccc(C(=O)Nc2ccc(CN3C(=O)[C@]4(O[C@H](CCn5cc(CCO)nn5)[C@@H]([Si](C)(C)c5ccc(OC)cc5)[C@@H]4C)c4ccccc43)cc2)cc1 -3.55, COC(=O)[C@@]1(Cc2ccccc2)[C@H]2c3cc(C(=O)N4CCCC4)n(CCN4CNCC4=O)c3C[C@H]2CN1C(=O)c1ccccc1 -5.22, CCCNC(=O)[C@@H]1c2ccccc2C(=O)N(C2CCCCC2)[C@H]1c1ccc(CO)cc1 -3.69, CC(C)C[C@@H]1NC(=O)[C@H]2C[C@@H](C(=O)NCCCCCC[N+](C)(C)C)[C@@H](c3ccc(O)cc3)N2C1=O -3.14, O=C(NCc1ccccc1)[C@@]1(Cc2ccccc2)COC(c2ccc(OCCCO)cc2)=N1 -4.9, C=CCN1C(=O)[C@@]2(Cc3ccccc3)N=C(c3ccc(OCCCO)cc3)O[C@H]2c2ccccc21 -0.611, COCCCNC(=O)[C@@H]1c2ccccc2C(=O)N(CC23CC4CC(CC(C4)C2)C3)[C@H]1c1ccc(CO)cc1 -4.65, [N-]=[N+]=NCc1ccccc1[C@H]1OC(c2ccc(OCCCO)cc2)=N[C@@]1(Cc1ccccc1N=[N+]=[N-])C(=O)NCc1ccccc1 -1.23, O=C1C2C=CC(C(O)c3ccccc3)N(n3cnnc3)C2C(=O)N1Cc1ccccc1 (stereo not given) -2.02, CCCC[C@@H]1C[C@H]1[C@@H](NC(=O)c1ccccc1)c1ccccc1C(F)(F)F 2.99, COc1ccc(CCN2C(=O)[C@@]3(c4ccc([N+](=O)[O-])cc4)CC(=O)N(CC45CC6CC(CC(C6)C4)C5)[C@@H]3c3ccc(CO)cc32)cc1 -2.14, O=C1O[C@@H](c2ccccc2)[C@@H](c2ccccc2)N2[C@@H](c3ccc(OCCO)cc3)[C@]3(C(=O)Nc4ccc(C#CCCO)cc43)[C@@H](C(=O)N3CCN(c4ncccn4)CC3)[C@H]12 -0.282, Cc1ccc(S[C@]2(C(=O)NC(C)C)CC(=O)N(C3Cc4ccccc4C3)[C@@H]2c2ccc(CO)cc2)cc1 -3.21, C=CC[C@]1(C(=O)O)N=C(c2ccc(OCCCO)cc2)O[C@H]1c1ccccc1N=[N+]=[N-] -5.25, CCOC(=O)C1=C[C@@H](c2ccccc2)N(S(=O)(=O)c2ccc(C)cc2)[C@H]1c1ccc(F)cc1 -0.178, C=CCC(OC(C)=O)[C@@H]1[C@@H](N(Cc2cccc3ccccc23)C(=O)c2ccc(C)cc2)c2cc(OCCCO)ccc2N1C(=O)c1ccc(-c2ccccc2)cc1 (stereo not given in full) -0.128, COc1ccc(-c2cc3c(c(-c4ccccc4)n2)[Si](C(C)C)(C(C)C)O[C@H]3c2ccccc2)cn1 -2.23, Cc1ccc(S[C@]2(C(=O)O)CC(=O)N(Cc3cc(C(F)(F)F)cc(C(F)(F)F)c3)[C@@H]2c2ccc(CO)cc2I)cc1 -2.32

z-score, active:
O=C1O[C@H](c2ccccc2)[C@H](c2ccccc2)N2[C@H]1[C@@H](C(=O)Nc1nc3ccccc3s1)[C@]1(C(=O)Nc3ccc(C#CC4=CCCCC4)cc31)[C@H]2c1ccccc1OCCO -9.05
